PubChem BioAssay (NCATS)
“And” between values parts separate entries of the source, which are not always exact repeats. Equal values may be shown once. Inconclusive results are not listed. Where a call stands in place of a potency, no number is given. The source made the active and inactive calls. Unless noted, calls come from the whole dose curve.

Legend:
[1] = qHTS profiling for inhibitors of Plasmodium falciparum (3D7) proliferation (AID 743322);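 note: infected erythrocytes exposed to compound for 72 h before lysis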; conditions: P. falciparum 3D7 proliferation; at 28.7 µM (top of the series)
Outline: (§1)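 Erythrocytes infected with P. falciparum (0.3% parasitemia, 2.5% hematocrit) incubated with compounds 72 h at 37 C, 5% CO2. Lysis with saponin/Triton buffer containing SYBR Green I, overnight at room temperature in the dark; DNA fluorescence (485/535 nm) normalised to 0.29 uM artemisinin and DMSO.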

[2] = qHTS profiling for inhibitors of Plasmodium falciparum (DD2) proliferation (AID 743323; call rule not given here); conditions: lower = more inhibition; at 28.7 µM (top of the series)
Outline: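 P. falciparum Dd2-infected erythrocytes (0.3% parasitemia, 2.5% hematocrit) exposed 72 h at 37 C, 5% CO2. Lysis with SYBR Green, overnight at room temperature, fluorescence 485/535 nm; normalized to 0.29 uM artemisinin and DMSO.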

[3] = qHTS profiling for inhibitors of Plasmodium falciparum (HB3) proliferation (AID 743324; active = well fitted curve in the direction sought with a large enough effect; an effect the other way counts as inactive or inconclusive); conditions: Plasmodium falciparum HB3 blood-stage proliferation; at 28.7 µM (top of the series)
Outline: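 P. falciparum HB3 grown in erythrocytes (0.3% parasitemia, 2.5% hematocrit final) with compound for 72 h at 37 C, 5% CO2. Parasite DNA detected by SYBR Green after saponin/triton lysis overnight; normalized to 0.29 uM artemisinin and DMSO.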

[4] = qHTS profiling of the MIPE4 collection as inhibitors of Plasmodium falciparum (3D7) proliferation (AID 743344; call rule not given here); conditions: P. falciparum 3D7 in erythrocytes, SYBR Green DNA fluorescence, 72 h; at 28.5 µM (top of the series) unless noted
Outline: as §1

[5] = qHTS profiling of the MIPE4 collection as inhibitors of Plasmodium falciparum (DD2) proliferation (AID 743345; call rule not given here); conditions: P. falciparum Dd2 in erythrocytes, SYBR Green DNA, 72 h; at 28.5 µM (top of the series) unless noted
Outline: as §1

[6] = qHTS profiling of the MIPE4 collection as inhibitors of Plasmodium falciparum (DD2) proliferation (Rep 2) (AID 743346; call rule not given here); conditions: P. falciparum Dd2 in erythrocytes, SYBR Green DNA, 72 h; at 28.5 µM (top of the series) unless noted
Outline: as §1

[7] = qHTS profiling of the MIPE4 collection as inhibitors of Plasmodium falciparum (HB3) proliferation (AID 743347; call rule not given here); conditions: P. falciparum HB3 in erythrocytes, SYBR Green DNA, 72 h; at 28.5 µM (top of the series) unless noted
Outline: as §1

[8] = qHTS for Inhibitors of the Functional Ribonucleoprotein Complex (vRNP) of Lassa (LASV) Arenavirus: LASV Primary Screen - GLuc reporter signal (AID 1347082; calls by dose curve; tested in HEK293 reporter line; note: nearly all actives have a fitted effect of over 60% in size)
[9] = qHTS for Inhibitors of the Functional Ribonucleoprotein Complex (vRNP) of Lassa (LASV) Arenavirus: Viability assay - alamar blue signal for LASV Primary Screen (AID 1347083; calls by dose curve; tested in HEK293 reporter line; note: nearly all actives have a fitted effect of over 80% in size)
[10] = qHTS for Inhibitors of the Functional Ribonucleoprotein Complex (vRNP) of Lymphocytic Choriomeningitis Arenaviruses (LCMV): Viability assay - alamar blue signal for LCMV Primary Screen (AID 1347085; calls by dose curve; tested in HEK293 reporter line; note: nearly all actives have a fitted effect of over 80% in size)
[11] = target: Nucleoprotein (Lymphocytic choriomeningitis virus (strain Armstrong)) (UniProt P09992); experiment: qHTS for Inhibitors of the Functional Ribonucleoprotein Complex (vRNP) of Lymphocytic Choriomeningitis Arenaviruses (LCMV): LCMV Primary Screen - GLuc reporter signal (AID 1347086); note: nearly all actives have a fitted effect of over 70% in size
[12] = target: Peroxisome proliferator-activated receptor delta (Homo sapiens) (UniProt Q03181); experiment: qHTS assay for small molecule agonists of peroxisome proliferator-activated receptor delta signaling (AID 588534)
Outline: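 Cell-based beta-lactamase reporter assay run in agonist mode: cells seeded and incubated 5 hrs at 37 C, compounds added and incubated 18 hrs at 37 C. CCF4 dye fluorescence read after 2 hrs at RT; EC50 and efficacy from Hill fits.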

[13] = target: Bile acid receptor (Homo sapiens) (UniProt Q96RI1); experiment: qHTS assay for small molecule agonists of farnesoid X receptor signaling (AID 588527); conditions: HEK293T FXR-UAS-bla, beta-lactamase ratio, 16 h; activation: stronger effect = higher value
Outline: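 FXR-UAS-bla HEK293T cells (10% dialyzed FBS) preincubated 5-7 h at 37 C, then compounds at up to 92 uM for 16 h at 37 C. CCF4 beta-lactamase read-out after 2 h RT. Normalized to chenodeoxycholic acid (100 uM) and DMSO; Hill fit gave EC50 and efficacy.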

[14] = target: Cytochrome P450 3A4 (Homo sapiens) (UniProt P08684); experiment: qHTS Assay for Inhibitors and Substrates of Cytochrome P450 3A4 (AID 884; active = well fitted curve in the direction sought with a large enough effect; an effect the other way counts as inactive or inconclusive; note: potency is the fitted concentration of half-maximal effect; nearly all actives have a fitted effect of over 50% in size)
Outline: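 20 nM human CYP3A4 with 25 uM Luciferin-PPXE (at KM) in 200 mM KPO4, preincubated 10 min with compound; NADPH regeneration started a 60 min RT reaction. Luciferin detected by luminescence, normalized to 57 uM ketoconazole as full inhibition.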

[15] = target: Cytochrome P450 3A4 (Homo sapiens) (UniProt P08684); experiment: qHTS Assay for Activators of Cytochrome P450 3A4 (AID 885; active = well fitted curve in the direction sought with a large enough effect; an effect the other way counts as inactive or inconclusive; note: nearly all actives have a fitted effect of over 65% in size)
Outline: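 Human CYP3A4 (20 nM) with Luciferin-PPXE at 25 uM (its KM) in 200 mM KPO4; 10 min compound preincubation, then NADPH regeneration and 60 min reaction at RT. Luciferin read by luminescence; normalized to 57 uM ketoconazole full inhibition.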

[16] = MultiTox-Fluor Cytotoxicity Assay - LYMP1-002 - Dead Cells (AID 960; active = well fitted curve in the direction sought with a large enough effect; an effect the other way counts as inactive or inconclusive; note: potency is the fitted concentration of half-maximal effect; nearly all actives have a fitted effect of over 60% in size)
Outline: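 Human lymphoblastoid cells (LYMP1-002), 2500/well in complete medium, were exposed to compounds for 16 hr at 37 C. Dead-cell protease activity was read as bis-AAF-R110 fluorescence (Ex/Em 485/520), normalized to DMSO and 15 uM tetraoctylammonium bromide; AC50 from Hill fits.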

[17] = target: Glucocorticoid receptor (Homo sapiens) (UniProt P04150); experiment: qHTS assay for small molecule agonists of glucocorticoid receptor signaling (AID 588532; active = well fitted curve in the direction sought with a large enough effect in the signal ratio, with a control signal flat; the % refers to the signal ratio); conditions: HeLa MMTV-bla, beta-lactamase ratio, agonist, 18 h; stronger effect = higher value; percent of dexamethasone control, DMSO zero
Outline: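 Stimulation of a glucocorticoid response element-driven beta-lactamase gene was measured in HeLa cells. Responses were scaled between DMSO basal and 0.1 uM dexamethasone, then fitted for half-maximal stimulation.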

[18] = target: Peroxisome proliferator-activated receptor gamma (Homo sapiens) (UniProt P37231); experiment: qHTS assay for small molecule antagonists of peroxisome proliferator-activated receptor gamma signaling (AID 588537; active = well fitted inhibition curve with a large enough effect in the signal ratio, with a control signal flat, not every such curve was filed as active; the % refers to the signal ratio; note: potency is the fitted concentration of half-maximal effect)
Outline: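 PPAR-gamma-UAS-bla HEK293 cells (3000/well, 1% charcoal/dextran-stripped FBS) were preincubated 6-6.5 h at 37 C, given titrated compounds, then stimulated with 50 nM rosiglitazone for 16 h. Beta-lactamase activity was read with CCF4 dye; IC50 came from Hill fits.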

[19] = target: Voltage-gated inwardly rectifying potassium channel KCNH2 (Homo sapiens) (UniProt Q12809); experiment: qHTS Assay for Small Molecule Inhibitors of the Human hERG Channel Activity (AID 588834; active = well fitted curve in the direction sought with a large enough effect; an effect the other way counts as inactive or inconclusive;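 note: potency is the fitted concentration of half-maximal effect; lower thallium flux fluorescence means stronger hERG block; nearly all actives have a fitted effect of over 50% in size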)
Outline: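 hERG-BacMam U2OS, 2000 cells/well; 0.7X FluxOR loading 1 hr RT dark; cpd ~10 min 37 °C; stim buffer; FDSS fluorescence 2 min @ 1 s; AC50 Hill fit.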

[20] = qHTS assay for small molecule activators of the nuclear factor-kappa B (NF-kB) signaling pathway (AID 651749; active = well fitted activation curve with a large enough effect in the signal ratio; the % refers to the signal ratio); conditions: NF-kB-bla ME-180 cells, beta-lactamase FRET ratio, 16 h; activation: stronger effect = higher value
Outline: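 ME-180 cells stably carrying a beta-lactamase reporter under an NF-kB response element were exposed to compound or DMSO vehicle for 16 hr at 37C, 5% CO2. Pathway activation was read by FRET, since reporter expression disrupts FRET.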

[21] = qHTS assay for environmental chemicals that activate the Aryl hydrocarbon Receptor (AhR) signaling pathway (AID 651777; active = well fitted curve in the direction sought with a large enough effect; an effect the other way counts as inactive or inconclusive; note: nearly all actives have a fitted effect of over 15% in size); conditions: 1A2-DRE human hepatoma cells, luciferase, 24 h; activation: stronger effect = higher value
Outline: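 Human hepatoma 1A2-DRE cells, stably carrying a dioxin response element and CYP1A2 promoter driving luciferase, were exposed to compounds for 24 hr at 37 C and 5% CO2. Luciferase signal was then read after 30 min One-Glo at room temperature.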

[22] = target: Peroxisome proliferator-activated receptor alpha (Homo sapiens) (UniProt Q07869); experiment: qHTS assay for small molecule agonists of the peroxisome proliferator-activated receptor alpha (PPARalpha) signaling pathway (AID 651778; active = well fitted curve in the direction sought with a large enough effect; an effect the other way counts as inactive or inconclusive); conditions: PathHunter PPARalpha complementation, chemiluminescence, 6 h; stronger effect = higher value
Outline: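 Cells plated at 2,000/well and held overnight at 37 C, 5% CO2, then compound added by pin tool for 6 hr; after PathHunter detection reagent and 60 min at room temperature, chemiluminescence from enzyme complementation was read.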

Peroxisome proliferator-activated receptor delta (Homo sapiens), sequence (Q03181 whole entry, looked up): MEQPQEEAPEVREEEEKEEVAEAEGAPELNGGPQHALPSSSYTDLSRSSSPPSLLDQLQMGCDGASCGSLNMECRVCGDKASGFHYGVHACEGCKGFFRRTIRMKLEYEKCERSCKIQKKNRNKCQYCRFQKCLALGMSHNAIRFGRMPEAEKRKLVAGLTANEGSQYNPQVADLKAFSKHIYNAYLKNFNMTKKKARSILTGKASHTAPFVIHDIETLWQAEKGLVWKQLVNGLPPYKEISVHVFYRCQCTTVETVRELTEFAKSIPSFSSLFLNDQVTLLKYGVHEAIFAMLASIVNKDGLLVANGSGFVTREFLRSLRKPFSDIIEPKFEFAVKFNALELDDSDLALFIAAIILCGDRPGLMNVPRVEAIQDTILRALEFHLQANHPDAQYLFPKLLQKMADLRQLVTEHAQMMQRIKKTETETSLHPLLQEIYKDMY
Nucleoprotein (Lymphocytic choriomeningitis virus (strain Armstrong)), sequence (P09992 whole entry, looked up): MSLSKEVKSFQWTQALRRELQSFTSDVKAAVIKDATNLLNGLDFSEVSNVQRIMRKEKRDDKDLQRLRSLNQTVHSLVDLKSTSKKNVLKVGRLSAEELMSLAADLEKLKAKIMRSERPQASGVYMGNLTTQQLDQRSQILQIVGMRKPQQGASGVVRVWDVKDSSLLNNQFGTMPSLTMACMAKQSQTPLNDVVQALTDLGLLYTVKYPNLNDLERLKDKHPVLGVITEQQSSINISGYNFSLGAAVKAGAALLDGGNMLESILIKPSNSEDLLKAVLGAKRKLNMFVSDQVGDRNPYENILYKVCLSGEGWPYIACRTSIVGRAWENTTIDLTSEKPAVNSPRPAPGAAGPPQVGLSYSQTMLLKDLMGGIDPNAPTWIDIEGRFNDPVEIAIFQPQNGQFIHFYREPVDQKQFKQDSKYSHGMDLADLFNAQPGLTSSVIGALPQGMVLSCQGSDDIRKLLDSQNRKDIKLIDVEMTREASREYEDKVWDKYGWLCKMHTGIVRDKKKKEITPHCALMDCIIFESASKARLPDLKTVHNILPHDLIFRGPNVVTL
Cytochrome P450 3A4 (Homo sapiens), sequence (P08684 whole entry, looked up): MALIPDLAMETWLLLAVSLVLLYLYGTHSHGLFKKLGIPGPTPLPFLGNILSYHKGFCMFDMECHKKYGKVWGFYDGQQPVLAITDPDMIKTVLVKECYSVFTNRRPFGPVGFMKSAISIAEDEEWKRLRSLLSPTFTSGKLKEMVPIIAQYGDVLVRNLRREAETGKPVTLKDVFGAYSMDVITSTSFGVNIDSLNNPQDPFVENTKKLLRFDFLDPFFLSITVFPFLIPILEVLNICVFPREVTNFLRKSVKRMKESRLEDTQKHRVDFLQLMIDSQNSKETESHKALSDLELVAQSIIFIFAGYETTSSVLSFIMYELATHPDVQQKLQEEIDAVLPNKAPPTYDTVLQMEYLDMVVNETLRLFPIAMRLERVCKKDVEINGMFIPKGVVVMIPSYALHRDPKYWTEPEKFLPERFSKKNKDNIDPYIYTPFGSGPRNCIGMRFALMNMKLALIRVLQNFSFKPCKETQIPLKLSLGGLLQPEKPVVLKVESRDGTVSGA
Peroxisome proliferator-activated receptor gamma (Homo sapiens), sequence (P37231 whole entry, looked up): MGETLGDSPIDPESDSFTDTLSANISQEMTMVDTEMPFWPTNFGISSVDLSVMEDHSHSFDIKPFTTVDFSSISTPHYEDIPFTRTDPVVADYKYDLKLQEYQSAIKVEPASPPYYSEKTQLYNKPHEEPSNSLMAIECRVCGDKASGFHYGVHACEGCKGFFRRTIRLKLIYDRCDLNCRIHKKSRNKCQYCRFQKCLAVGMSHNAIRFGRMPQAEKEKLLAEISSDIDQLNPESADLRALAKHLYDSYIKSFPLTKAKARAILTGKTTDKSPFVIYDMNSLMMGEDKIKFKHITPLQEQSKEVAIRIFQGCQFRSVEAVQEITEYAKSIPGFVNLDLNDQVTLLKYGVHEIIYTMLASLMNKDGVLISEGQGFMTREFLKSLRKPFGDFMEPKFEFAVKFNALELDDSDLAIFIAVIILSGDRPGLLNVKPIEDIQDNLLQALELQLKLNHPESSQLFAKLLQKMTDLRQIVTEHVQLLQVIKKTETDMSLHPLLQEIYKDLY
Peroxisome proliferator-activated receptor alpha (Homo sapiens), sequence (Q07869 whole entry, looked up): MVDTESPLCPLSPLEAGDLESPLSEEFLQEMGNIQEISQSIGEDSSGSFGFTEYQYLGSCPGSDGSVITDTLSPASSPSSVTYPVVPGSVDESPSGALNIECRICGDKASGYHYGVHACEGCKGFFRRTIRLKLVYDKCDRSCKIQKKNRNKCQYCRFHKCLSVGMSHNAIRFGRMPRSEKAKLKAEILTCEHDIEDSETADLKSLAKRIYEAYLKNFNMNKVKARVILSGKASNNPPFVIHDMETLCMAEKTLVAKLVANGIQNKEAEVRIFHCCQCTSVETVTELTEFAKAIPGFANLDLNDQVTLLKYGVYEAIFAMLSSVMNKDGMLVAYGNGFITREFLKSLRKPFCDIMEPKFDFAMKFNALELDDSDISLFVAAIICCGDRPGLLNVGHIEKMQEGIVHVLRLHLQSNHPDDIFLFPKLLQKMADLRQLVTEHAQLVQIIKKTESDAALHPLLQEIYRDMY
Bile acid receptor (Homo sapiens), sequence (Q96RI1 whole entry, looked up): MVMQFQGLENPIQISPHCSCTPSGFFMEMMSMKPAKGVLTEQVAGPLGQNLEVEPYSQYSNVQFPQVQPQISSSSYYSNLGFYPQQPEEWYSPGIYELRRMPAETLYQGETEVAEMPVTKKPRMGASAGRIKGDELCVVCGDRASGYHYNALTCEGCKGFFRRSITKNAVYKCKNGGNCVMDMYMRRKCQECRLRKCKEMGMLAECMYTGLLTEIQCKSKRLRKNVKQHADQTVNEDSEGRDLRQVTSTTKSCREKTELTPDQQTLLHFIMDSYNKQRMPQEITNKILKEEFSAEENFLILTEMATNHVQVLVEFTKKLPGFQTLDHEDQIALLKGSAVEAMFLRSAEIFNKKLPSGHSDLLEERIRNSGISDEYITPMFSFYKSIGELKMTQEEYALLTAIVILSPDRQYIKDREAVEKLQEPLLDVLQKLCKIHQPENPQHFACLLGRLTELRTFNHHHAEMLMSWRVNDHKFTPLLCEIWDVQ
Glucocorticoid receptor (Homo sapiens), sequence (P04150 whole entry, looked up): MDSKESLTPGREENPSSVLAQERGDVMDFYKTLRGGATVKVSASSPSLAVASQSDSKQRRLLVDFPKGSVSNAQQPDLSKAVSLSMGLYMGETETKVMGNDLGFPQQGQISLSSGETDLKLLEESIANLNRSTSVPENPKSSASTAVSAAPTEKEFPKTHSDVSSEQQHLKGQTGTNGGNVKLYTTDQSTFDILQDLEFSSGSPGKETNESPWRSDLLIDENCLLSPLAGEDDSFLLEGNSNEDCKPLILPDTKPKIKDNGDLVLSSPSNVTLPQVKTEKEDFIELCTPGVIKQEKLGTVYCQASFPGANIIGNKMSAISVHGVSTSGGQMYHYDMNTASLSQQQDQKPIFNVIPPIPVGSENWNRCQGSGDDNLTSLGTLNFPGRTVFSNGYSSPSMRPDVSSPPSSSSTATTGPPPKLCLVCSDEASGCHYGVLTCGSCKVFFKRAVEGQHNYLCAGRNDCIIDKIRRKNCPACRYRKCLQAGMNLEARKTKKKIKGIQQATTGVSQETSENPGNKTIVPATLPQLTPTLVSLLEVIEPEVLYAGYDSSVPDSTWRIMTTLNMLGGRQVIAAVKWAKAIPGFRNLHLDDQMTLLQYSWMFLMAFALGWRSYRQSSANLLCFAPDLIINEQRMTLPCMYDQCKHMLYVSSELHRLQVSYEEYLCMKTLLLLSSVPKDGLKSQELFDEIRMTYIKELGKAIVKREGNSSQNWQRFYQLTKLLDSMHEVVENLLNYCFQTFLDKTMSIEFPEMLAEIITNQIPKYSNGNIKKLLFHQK
Voltage-gated inwardly rectifying potassium channel KCNH2 (Homo sapiens), sequence (Q12809 whole entry, looked up): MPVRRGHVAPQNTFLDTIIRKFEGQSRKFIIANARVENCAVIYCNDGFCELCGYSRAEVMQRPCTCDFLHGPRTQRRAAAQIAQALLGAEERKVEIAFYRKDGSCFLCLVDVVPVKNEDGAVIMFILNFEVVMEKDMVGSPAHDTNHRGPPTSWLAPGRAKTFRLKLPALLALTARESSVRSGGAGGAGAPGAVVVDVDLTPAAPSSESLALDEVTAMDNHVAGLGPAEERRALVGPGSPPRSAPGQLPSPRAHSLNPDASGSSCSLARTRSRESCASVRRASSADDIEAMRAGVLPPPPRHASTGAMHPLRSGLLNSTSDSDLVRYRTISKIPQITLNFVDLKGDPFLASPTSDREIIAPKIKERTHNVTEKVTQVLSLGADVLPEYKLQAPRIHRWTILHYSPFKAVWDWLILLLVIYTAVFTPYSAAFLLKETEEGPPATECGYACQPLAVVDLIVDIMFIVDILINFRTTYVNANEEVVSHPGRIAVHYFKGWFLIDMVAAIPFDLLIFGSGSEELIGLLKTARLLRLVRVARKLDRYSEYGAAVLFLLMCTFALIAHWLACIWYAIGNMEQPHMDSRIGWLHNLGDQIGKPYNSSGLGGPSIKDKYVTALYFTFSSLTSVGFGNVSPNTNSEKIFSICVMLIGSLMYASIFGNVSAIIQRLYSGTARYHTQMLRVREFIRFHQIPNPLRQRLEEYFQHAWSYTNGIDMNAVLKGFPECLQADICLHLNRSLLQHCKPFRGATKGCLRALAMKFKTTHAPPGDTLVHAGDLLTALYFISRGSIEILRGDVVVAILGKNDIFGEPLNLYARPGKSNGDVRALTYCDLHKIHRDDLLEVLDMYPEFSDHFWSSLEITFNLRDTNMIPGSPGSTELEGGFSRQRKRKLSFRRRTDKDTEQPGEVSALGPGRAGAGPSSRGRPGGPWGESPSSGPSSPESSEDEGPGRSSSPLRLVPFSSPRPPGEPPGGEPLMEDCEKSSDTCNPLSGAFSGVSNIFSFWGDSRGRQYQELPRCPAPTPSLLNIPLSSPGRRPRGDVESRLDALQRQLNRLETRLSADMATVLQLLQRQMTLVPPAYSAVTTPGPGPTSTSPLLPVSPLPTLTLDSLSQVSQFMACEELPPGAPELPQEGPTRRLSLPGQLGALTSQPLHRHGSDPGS

Molecule `CC(=O)N(O)CCCP(=O)(O)O` has a remaining parasite growth % (stronger effect = lower value) [1] of 13.5%, an activity, percent of control [2] of 10.8% and a remaining proliferation (% of control), lower = more inhibition [3] of 8.45%. The parasite growth, % of DMSO control [4] was 13.6%, the parasite growth remaining, % of DMSO control (lower = more inhibition) [5] was 18.6% and the parasite growth, % of control (lower = inhibition) [6] was 18.1%. The growth, % of control [7] was 13%, the Potency [8] was “inactive” and the Potency [9] was “inactive”. The Potency [10] was “inactive” and the Potency [11] was “inactive”.
For `C[C@H](CCC(=O)O)[C@H]1CCC2C3CC[C@@H]4C[C@H](O)CC[C@]4(C)C3CC[C@@]21C` (some centres undefined), the parasite growth, % of DMSO control [4] was 97.3%, the parasite growth, % of control (lower = inhibition) [6] was 65% and the Potency [8] was “inactive”. For the same molecule, the Potency [9] was “inactive”, the Potency [10] was “inactive” and the Potency [11] was “inactive”.
In the case of `C1CCC2(CCCCO2)OC1`, the Potency [12] is reported as “inactive”, the Potency [8] is reported as “inactive” and the Potency [9] is reported as “inactive”. For the same molecule, the Potency [10] was “inactive” and the Potency [11] was “inactive”.
Work on `CON=C(C(=O)N[C@@H]1C(=O)N2C(C(=O)O)=C(Cn3ccc(=N)n3CCO)CS[C@H]12)c1csc(N)n1` yielded a parasite growth, % of DMSO control [4] of 60.9%, a parasite growth remaining, % of DMSO control (lower = more inhibition) [5] of 93.5% and a parasite growth, % of control (lower = inhibition) [6] of 92%. For the same molecule, the growth, % of control [7] was 99.1%, the Potency [8] was “inactive” and the Potency [9] was “inactive”. For the same molecule, the Potency [10] was “inactive” and the Potency [11] was “inactive”.
With `O=C1CCc2ccccc2O1` the Potency [12] was “inactive”, the Potency [8] was “inactive” and the Potency [9] was “inactive”. The Potency [10] was “inactive” and the Potency [11] was “inactive”.
For `NCCO/C=C/[C@H](N)C(=O)O`, the activation [13] was 4.46% (inactive), the Potency [12] was “inactive” and the Potency [8] was “inactive”. The Potency [9] was “inactive”, the Potency [10] was “inactive” and the Potency [11] was “inactive”.
For `c1ccc(CSCc2ccccc2)cc1`, the Potency [12] was “inactive”, the Potency [8] was “inactive” and the Potency [9] was “inactive”. The Potency [10] was “inactive” and the Potency [11] was “inactive”.
`O=C(C[C@@H]1NCCC[C@@H]1O)Cn1cnc2ccccc2c1=O` gave a remaining parasite growth % (stronger effect = lower value) [1] of -0.414%, an activity, percent of control [2] of -0.451% and a remaining proliferation (% of control), lower = more inhibition [3] of -0.569%. The parasite growth, % of DMSO control [4] was 4.79%, the parasite growth remaining, % of DMSO control (lower = more inhibition) [5] was 6.53% and the parasite growth, % of control (lower = inhibition) [6] was 22.5%. For the same molecule, the growth, % of control [7] was 5.66%, the Potency [8] was “inactive” and the Potency [9] was “inactive”. The Potency [10] was “inactive” and the Potency [11] was “inactive”.
For `CC(C)=CCC/C(C)=C/CC/C(C)=C/CO`, the Potency [12] was “inactive”, the Potency [8] was “inactive” and the Potency [9] was “inactive”. The Potency [10] was “inactive” and the Potency [11] was “inactive”.
Work on `CC(C)OC(=O)[C@H](C)N[P@](=O)(OC[C@H]1O[C@@H](n2ccc(=O)[nH]c2=O)[C@](C)(F)[C@H]1O)Oc1ccccc1` yielded a parasite growth, % of DMSO control [4] of 62.8%, a parasite growth remaining, % of DMSO control (lower = more inhibition) [5] of 95.7% and a parasite growth, % of control (lower = inhibition) [6] of 78.3%. For the same molecule, the growth, % of control [7] was 76.4%, the Potency [8] was “inactive” and the Potency [9] was “inactive”. For the same molecule, the Potency [10] was “inactive” and the Potency [11] was “inactive”.
With `Cc1cccc2c1CC[C@H](CN1CCC(c3c(Cl)cccc3Cl)CC1)C[C@@H]2O` the parasite growth remaining, % of DMSO control (lower = more inhibition) [5] was 25.2%, the Potency [8] was “inactive” and the Potency [9] was “inactive”. For the same molecule, the Potency [10] was “inactive” and the Potency [11] was “inactive”.
In the case of `CCCCCCCCCCCCCCCC`, the Potency [12] is reported as “inactive”, the Potency [8] is reported as “inactive” and the Potency [9] is reported as “inactive”. For the same molecule, the Potency [10] was “inactive” and the Potency [11] was “inactive”.
In the case of `c1ccc(Nc2cccc3ccccc23)cc1`, the Potency [14] is reported as 31.6 µM (active), the Potency [15] is reported as “inactive” and the Potency [16] is reported as 31.6 µM (active). The activation [17] was 4.55% (inactive), the Potency [12] was “inactive” and the Potency [18] was 39.8 µM (active) and 44.7 µM (active). The Potency [19] was 28.2 µM (active), the activation [20] was -0.293% (inactive) and the activation [21] was 4.97% (inactive). For the same molecule, the max response [22] was -0.23% (inactive), the Potency [8] was “inactive” and the Potency [9] was “inactive”. The Potency [10] was “inactive” and the Potency [11] was “inactive”.
